# VDR inhibitor = blocks the human vitamin D receptor; P11473; VDR-SRC2-3 peptide fluorescence polarization, 2 h; Potency, µM, for inactives: max response, negative = inhibition, most hits filed as inhibitors; 400,000 compounds, 0.93% hits; AID 504847; also: potency is read from the fitted curve at half-maximal effect; % is scaled to controls: 0 for no effect and ±100 for the full control effect
#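 Two reagent solutions held at 4 deg C in the dark were dispensed, compounds pinned at 23 nl, and the mixture incubated 2 h at room temperature. Read-out: fluorescence polarization of VDR–SRC2-3 peptide binding.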
# CBFb RUNX1 block = inhibitors of human CBF-beta and RUNX1 interaction | Q01196+Q13951 | 230,000 tested, under 10 active | AlphaScreen CBFb-His/RUNX1-biotin binding, biochemical | Potency, µM (doses to about 59.8 µM), for inactives: at the top dose activity, negative = inhibition, hits mostly inhibitors; also: % of control where 0% means no effect
#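 Read-out: AlphaScreen. Format: His-CBF-beta with biotinylated RUNX1 (30 nM each) preincubated 20 min, compound 15 min, Ni-chelate plus streptavidin beads 90 min; room temperature throughout.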
# PLK1 PBD inh = inhibitors of human PLK1 polo-box domain binding; AID 720504; Plk1 PBD binding of FITC phosphopeptide, fluorescence polarization; Potency, µM, inactives show max response, negative = inhibition, actives largely listed as inhibitors; 360,000 compounds, 2.8% hits; also: potency is read from the fitted curve at half-maximal effect; series mostly up to about 57 µM; % is scaled to controls: 0 for no effect and ±100 for the full control effect; nearly all actives have a fitted effect of over 65% in size
# MBNL1 CUG block = inhibitors of human MBNL1 binding to CUG repeat RNA. Q9NR56. TR-FRET MBNL1-His/biotin-(CUG)12 binding, 665/545 ratio. AID 2675. Potency, µM (doses to about 57.5 µM), for inactives: at the highest dose activity change, negative = inhibition, most hits filed as inhibitors. 280,000 compounds, 0.036% hits; active = well fitted inhibition curve with a large enough effect in the signal ratio, with a control signal flat, not every such curve was filed as active; inconclusive = small, poorly fitted or top-dose-only effect, or effect the other way, or a change in a side signal; inactive = no such curve, though single readings can be large or run the other way; the % refers to the signal ratio; also: potency is read from the fitted curve at half-maximal effect; % is scaled to controls: 0 for no effect and ±100 for the full control effect
# Target sequence (Q9NR56 whole entry, looked up): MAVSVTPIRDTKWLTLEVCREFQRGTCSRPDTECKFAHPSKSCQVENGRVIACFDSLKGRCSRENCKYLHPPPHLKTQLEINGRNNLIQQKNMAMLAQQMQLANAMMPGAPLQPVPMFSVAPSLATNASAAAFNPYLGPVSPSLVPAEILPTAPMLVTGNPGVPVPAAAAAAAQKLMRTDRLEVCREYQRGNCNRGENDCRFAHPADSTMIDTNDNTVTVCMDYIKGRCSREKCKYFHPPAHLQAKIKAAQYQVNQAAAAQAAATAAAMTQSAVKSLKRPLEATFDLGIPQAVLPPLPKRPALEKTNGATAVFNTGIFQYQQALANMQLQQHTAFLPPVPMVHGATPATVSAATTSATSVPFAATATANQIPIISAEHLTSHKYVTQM
#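 Inhibition of protein-RNA binding appears as loss of TR-FRET between terbium anti-His antibody on MBNL1-His and streptavidin-XL665 on biotin-(CUG)12. Activity is normalized to buffer-only and uninhibited-complex controls.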
# KCNH2 3.1 inh = blocks the human KCNH2 3.1 channel isoform; U2OS KCNH2 3.1, thallium flux FluxOr; stronger effect = lower value; activity change, % (tested at about 1.8 µM); 340,000 compounds, 0.95% hits;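 active = maximum activity change below -70%; inconclusive = maximum activity change from -70% to -50%; inactive = maximum activity change above -50%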;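 also: thallium influx rate constant from kinetic fluorescence after stimulation buffer; % is scaled to controls: 0 for no effect and ±100 for the full control effect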
#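 Measured as rate of thallium-driven FluxOr signal in transduced U2OS cells carrying the 3.1 channel, read kinetically for 2 min upon stimulation; values are rate constants scaled to DMSO control wells.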
# KCNH2 WT inh = inhibitors of human wildtype KCNH2 potassium channel; U2OS, BacMam KCNH2, thallium flux FluxOr; stronger effect = lower value; activity change, % at 1.84 µM; 340,000 compounds, 0.37% hits; AID 720551;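 active = maximum activity change below -70%; inconclusive = maximum activity change between -70% and -50%; inactive = maximum activity change above -50%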; also: % is scaled to controls: 0 for no effect and ±100 for the full control effect
#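 U2OS cells transduced with wild-type KCNH2 virus are loaded with FluxOr dye for 45 min, and thallium flux is measured in kinetic reads before and after stimulation buffer. Rate constants are normalized to DMSO controls.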
# Numbers without * were called inactive; ? = inconclusive; · = no result given; [ ] = remark or other dose. Compounds with a hit are over-represented: about 3.8% of the library has one in this group of screens. Unless noted, calls follow the shape of the dose curve; as a rule, active = well fitted curve in the direction sought with a large enough effect; inconclusive = small, poorly fitted or top-dose-only effect, or another doubt; inactive = no such curve, though single readings can be large; an effect the other way counts as inactive or inconclusive.
SMILES,VDR inhibitor,CBFb RUNX1 block,PLK1 PBD inh,MBNL1 CUG block,KCNH2 3.1 inh,KCNH2 WT inh
COc1ccc(NC(=O)CN2CCN(CC(=O)Nc3ccccc3Cl)CC2)cc1,13%,4%,-10%,-8%,-85*,-21
O=C(NCc1cccnc1)c1nn(-c2ccccc2F)nc1CO,-2%,·,·,·,·,·
COc1ccc(CCN2C(=O)CN(Cc3ccccc3)CC2=O)cc1OC,9%,10%,-7%,-16%,-9,-9
c1ccc(CNc2nc(-c3ccc4c(c3)OCO4)nc3ccccc23)cc1,45µM*,·,·,·,·,·
CC(=O)c1ccc(N2CCN(c3ccnc4cc(Cl)ccc34)CC2)cc1,-5%,·,-4%,2%,-91*,-29
Cc1nc(=S)n(-c2ccccc2)[nH]1,4%,13%,-18%,-1%,-2,-3
CCc1c(C)[nH]n(-c2ccc(Oc3ccccc3)c(S(=O)(=O)O)c2)c1=O,?,-12%,13µM*,5%,1,-26
CC(=O)C(Cl)C(=O)Nc1ccccc1 (stereo unspecified),14µM*,0%,2.7µM*,1%,8,-7
CSc1ccc(C(c2c(C(=O)O)[nH]c3ccccc23)c2c(C(=O)O)[nH]c3ccccc23)cc1,-27%,·,11µM*,-5%,2,2
COc1ccc(/C=C2\SC(=S)N(CCC(=O)NCCCn3ccnc3)C2=O)cc1,0%,·,2%,?,7,2
CC(NCC(O)COCCC12CC3CC(CC(C3)C1)C2)c1ccccc1 (stereo unspecified),-7%,5%,30µM*,-1%,-4,1
O=C(/C=C/c1cccc(Cl)c1)c1ccc([N+](=O)[O-])o1,?,·,6.7µM*,·,36,-3
COC(=O)[C@H](C)NC(=O)NCCC1=CCCCC1,-25%,2%,30µM*,·,11,6
C=C(C)C1CC=C(C)/C(=N/NC(=O)c2ccc(NC(=O)CCC)cc2)C1 (stereo unspecified),-3%,7%,-2%,1%,-87*,4
N#CN=c1snc(-c2ccccc2Cl)n1-c1ccc(F)cc1,-4%,·,·,·,·,·
COc1ccccc1CNC(=O)CN1C(=O)COc2ccc(S(=O)(=O)N3CCC(C)CC3)cc21,7%,·,·,·,·,·
Clc1ccc(SCNc2ccccc2Cl)cc1,?,11%,9.5µM*,1%,-6,10
COc1ccc(C(=O)Oc2ccc(Br)cc2C(=S)N2CCOCC2)cc1,25%,·,-21%,-4%,12,3
Cc1cc(C)cc(NS(=O)(=O)c2ccc3c(c2)C(C)(C)C(=O)N3C)c1,-21%,·,27µM*,2%,2,-3
CNC(=O)c1ccc(CN(C)CC(=O)Nc2ccccc2C(=O)NC2CC2)cc1,-9%,·,3%,·,-72*,6
CCCC(=O)N1CCN(c2nc3c(OC)ccc(Cl)c3s2)CC1,-17%,·,27µM*,0%,8,-38
CCCCn1c(NS(=O)(=O)c2ccccc2)c(S(=O)(=O)c2ccc(C)cc2)c2nc3ccccc3nc21,50µM*,15%,27µM*,-1%,-3,-13
COCCn1c(SCCCc2ccccc2)nc2c1c(=O)[nH]c(=O)n2C,-14%,2%,?,-5%,2,-2
Cc1cccc(COC[C@H](Cc2ccccc2)N2CCN(C(=O)c3ccc(C(F)(F)F)cc3)CCC2=O)c1,·,·,-6%,·,·,·
O=[N+]([O-])c1cc(C(F)(F)F)cc([N+](=O)[O-])c1Sc1n[nH]c(C(F)(F)F)n1,28µM*,-9%,?,·,4,1
SMILES,VDR inhibitor,CBFb RUNX1 block,PLK1 PBD inh,MBNL1 CUG block,KCNH2 3.1 inh,KCNH2 WT inh
NC(=S)N/N=C/c1cccc(/C=N/NC(N)=S)c1,3%,-8%,-17%,22%,-128*,-3
CN(Cc1ccccc1)c1ccc2cc(S(=O)(=O)N3CCCCC3)ccc2n1,-7%,·,·,·,·,·
Cc1ccc2oc(-c3ccccc3C(=O)O)cc(=O)c2c1,-9%,5%,-12%,1%,1,0
COCCCNC(=O)c1c(NC(=O)Cc2coc3c(C)c(C)ccc23)sc2c1CCCC2,1%,·,·,·,·,·
C=CC[C@](C)(O)c1ccccc1,5%,-6%,·,·,·,·
C=Cc1ccc(Cn2c(SCC(=O)N3CCN(c4ccc(F)cc4)CC3)nc3ccccc32)cc1,-14%,·,·,·,·,·
CN(C)c1ccc(C(=S)NCc2ccco2)cc1,?,-9%,19µM*,109%,0,1
COc1ccc(OC)c(C2C(C#N)=C(N)Oc3c2c(C)nn3-c2cccc(Cl)c2)c1 (stereo unspecified),-8%,-26%,24µM*,-1%,-94*,4
CC(=O)N1CCc2nc3sc(C(=O)Nc4ccc(Cl)cc4F)c(N)c3c(C(F)(F)F)c2C1,15%,·,·,·,·,·
CCOC(=O)C1=C(N)OC2=C(C(=O)CC(C)(C)C2)C1c1cccnc1 (stereo unspecified),-7%,-8%,-4%,-6%,-16,13
COc1ccc(CNC(=O)CSc2ncc3c(n2)-c2cc(Cl)ccc2N(Cc2ccccc2)S3(=O)=O)cc1OC,-3%,·,·,·,·,·
CCSc1nnc(NC(=O)C2CCCN(S(=O)(=O)c3cnc[nH]3)C2)s1 (stereo unspecified),-4%,10%,30µM*,?,3,6
O=C(Nc1ccc(N2CCN(C(=O)c3ccc(Cl)cc3)CC2)cc1)c1cc2ccccc2o1,7%,-2%,-7%,2%,-111*,-117*
CCN1C(=O)/C(=c2\sc3nc(=O)c(Cc4ccccc4)nn3c2=O)c2ccccc21,?,-28%,?,-3%,-6,2
Cc1ccc(CCNC(=O)c2cc(-c3ccncc3)nc3ccccc23)cc1,6%,-4%,-5%,7%,-112*,-10
COC(=O)CSC1=C(C#N)C(c2ccc(Cl)cc2)C(C(=O)OC)C(=O)N1 (stereo unspecified),-19%,4%,27µM*,-1%,15,-7
CCOc1ccc(CCNS(=O)(=O)c2cnc[nH]2)cc1OCC,10%,2%,27µM*,-2%,11,-3
CN1N=C(C(=O)N2CCc3c([nH]c4ccccc34)C2c2ccccc2Cl)CCC1=O (stereo unspecified),-4%,-3%,27µM*,5%,18,8
CCOC(=O)N1CCC(NC(=O)CS(=O)(=O)Cc2nc(-c3ccccc3C)oc2C)CC1,21%,4%,-2%,-15%,12,-6
NS(=O)(=O)c1ccc(NC(=S)NCc2ccco2)cc1,?,-2%,27µM*,-8%,5,-15
COc1ccc(-c2csc(Nc3ccc(S(=O)(=O)Nc4cc(OC)nc(OC)n4)cc3)n2)cc1,-1%,0%,24µM*,·,8,-11
CC(C)=CCC/C(C)=C/COc1c2ccoc2cc2oc(=O)ccc12,-29%,·,·,·,·,·
CCCS(=O)(=O)N1CC(=O)N(c2ccccc2C)C(C)(C(=O)NC2CCCCC2)C1 (stereo unspecified),7%,·,·,·,·,·
CCOc1cc(/C=N/Nc2nc(-c3cccs3)c(NC(C)=O)s2)ccc1O,35µM*,-4%,27µM*,7%,9,2
CC1CCN(C(=O)Cn2c(SCC(=O)Nc3ccc(F)cc3)nc3ccccc32)CC1,-1%,·,·,·,·,·
CC1CN(C(=O)CSc2cn(CC(=O)N3CCOCC3)c3ccccc23)CC(C)O1 (stereo unspecified),1%,·,-15%,-5%,-6,-9
Cc1ccc(N(C(=O)CNC(=O)c2ccco2)C(C(=O)NC2CCCC2)c2cccnc2)cc1C (stereo unspecified),0%,2%,-27%,3%,3,-189*

# Screening results deposited in PubChem BioAssay by National Center for Advancing Translational Sciences (NCATS).
